Shown are actives, neighbours in structure and some others; about 7.5% of the full set was active somewhere.
SMN2 splice enh = enhancers of SMN2 splice variant expression; AID 1458; hit rate 2.8% among 210,000; Potency, µM (top dose mostly 46.1 µM), for inactives: at the highest dose activity change, positive = activation, hits mostly activators; HEK293 SMN2-luciferase splicing reporter, luminescence, 30-36 h; further: % of control where 0% means no effect; nearly all actives have a fitted effect of over 55% in size
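HEK293 cells carry an SMN2 minigene-luciferase reporter in which exon 7 inclusion puts luciferase in frame. Cells were seeded at 2000 cells/well, attached for 10-12 hours, then exposed to compounds for 30-36 hours at 37C before ONE-Glo luminescence.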
ELG1 genotox = inducers of genotoxicity in HEK293T ELG1-luciferase cells; Potency, µM (highest dose often 46 µM), for the others: at the highest dose activity change, positive = activation, usual class: activators; AID 504466; HEK293T ELG1-luciferase reporter, luminescence, 16 h; hit rate 1.3% among 330,000; further: % of control where 0% means no effect; nearly all actives have a fitted effect of over 60% in size
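Luminescence read-out: rising ELG1-luciferase signal, reflecting elevated ELG1 protein under genetic stress, flags genotoxic compounds. Cells were treated for 16 hr at 37 °C before ONE-Glo detection.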
Rab9 promoter act = Rab9 promoter activation. Huh7 Rab9 promoter-luciferase reporter, luminescence, 24 h. Potency, µM (doses to about 9.22 µM), for inactives: top-dose activation, negative = inhibition, hits mostly activators. hit rate 2.8% among 320,000; further: % of control where 0% means no effect; nearly all actives have a fitted effect of over 60% in size
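Cells were plated at 1500 per well in reduced-serum medium with 10% FBS and left 2 h. Compound in DMSO was then added for 24 h at 37 °C. Reporter signal was read by luminescence after 10 min with luciferase detection reagent.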
NPC1 prom act = NPC1 promoter activation. Potency, µM (titrated, usually from 9.22 µM), inactives show at the top dose activation, actives largely listed as activators. AID 485313. Huh7 NPC1 promoter luciferase reporter, 24 h. hit rate 2.4% among 320,000; further: % of control where 0% means no effect; nearly all actives have a fitted effect of over 60% in size
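Luciferase expression driven by the NPC1 promoter was measured in stably transfected Huh7 cells after a 24 h compound incubation, using a luciferase reagent and a luminescence read.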
FLuc counter = counter-screen for miR-21 project: firefly luciferase inhibitors or activators; P08659; hit rate 6.9% among 360,000; purified FLuc, Km substrates, luminescence inhibition; AID 588342; Potency, µM (titrated, usually from 57.5 µM), for the others: at the top dose activity change, negative = inhibition, most hits filed as inhibitors;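 further: plate controls were vehicle for no effect and reference inhibitor for full effect; nearly all actives have a fitted effect of over 55% in size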
Target sequence (P08659 whole entry, looked up): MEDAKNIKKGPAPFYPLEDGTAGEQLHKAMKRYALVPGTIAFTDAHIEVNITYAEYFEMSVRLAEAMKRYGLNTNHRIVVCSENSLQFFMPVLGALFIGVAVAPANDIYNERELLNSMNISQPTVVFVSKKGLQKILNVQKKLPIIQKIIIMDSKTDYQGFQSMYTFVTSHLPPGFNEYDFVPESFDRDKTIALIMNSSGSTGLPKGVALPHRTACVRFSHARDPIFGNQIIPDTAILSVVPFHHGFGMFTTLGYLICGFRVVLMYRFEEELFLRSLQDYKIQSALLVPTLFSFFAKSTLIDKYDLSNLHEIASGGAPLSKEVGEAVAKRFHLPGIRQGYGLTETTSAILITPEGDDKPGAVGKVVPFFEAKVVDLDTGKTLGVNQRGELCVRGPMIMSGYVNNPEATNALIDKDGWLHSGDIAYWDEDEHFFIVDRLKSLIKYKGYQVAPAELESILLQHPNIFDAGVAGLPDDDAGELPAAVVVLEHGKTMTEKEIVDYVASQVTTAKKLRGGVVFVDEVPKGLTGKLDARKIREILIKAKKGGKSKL
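Biochemical qHTS of compounds, final roughly 60 µM downward over six points, against 10 nM purified firefly luciferase using Km concentrations of substrates (10 uM D-luciferin, 10 uM ATP) in Tris acetate pH 7.5 buffer; luminescence output.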
Numbers without * were called inactive; ? = inconclusive; nt = not tested or not shown; [ ] = dose if it differs, or a comment. The call rests on the fitted dose curve; in most records, active means well fitted curve in the direction sought with a large enough effect; inconclusive means small, poorly fitted or top-dose-only effect, or another doubt; inactive means no such curve, though single readings can be large; an effect the other way counts as inactive or inconclusive. Potency means the concentration at half of the fitted maximal effect.

SMILES	SMN2 splice enh	ELG1 genotox	Rab9 promoter act	NPC1 prom act	FLuc counter
Cc1[nH]c2ccc(C(=O)N3CCN(c4ccccn4)CC3)cc2c1C	nt	1%	-6%	-1%	-3%
O=C(Cn1ncc2c(Cl)cccc21)NCc1cccc(Br)c1	nt	nt	nt	nt	4.8µM*
CCOc1cccc(C(=O)NC2=NCCS2)c1	nt	?	0.5µM*	0.63µM*	12µM*
Cc1ccc(/C=N/n2c(-c3ccncc3)n[nH]c2=S)o1	-2%	-11%	0%	-1%	1%
COc1cc(CNc2ccc(N3CCCCC3)cc2)ccc1OCC(=O)NC(C)(C)C	nt	1%	0%	-12%	5.4µM*
Cc1cc(C(=O)CN2C(=O)NC3(CCCCC3)C2=O)c(C)n1Cc1ccc2c(c1)OCO2	-7%	0%	3%	20%	?
Cc1ccc(C(=O)N/N=C\c2ccccn2)cn1	nt	0%	-1%	9%	19µM*
O=C(COC(=O)CC12CC3CC(CC(C3)C1)C2)Nc1cccnc1Cl	2%	0%	0%	-1%	?
Cc1ccc2c(C)c(C(=O)N3CCN(Cc4ccc5c(c4)OCO5)CC3)oc2c1C	nt	17%	?	?	24µM*
Cc1cc(C=C2C(=O)c3ccccc3C2=O)c(C)n1-c1ccc(C(=O)O)cc1	nt	7%	-2%	2%	19µM*
N/C(=N\OC(=O)COc1ccc(Br)cc1Cl)c1ccncc1	11µM*	?	3.5µM*	3.5µM*	6.7µM*
COC(=O)c1ccc(NC(=O)COC(=O)CCC2CCCC2)cc1	nt	0%	0%	0%	3%
O=C(Nc1ccc2c(c1)OCCO2)C(=O)c1c[nH]c2ccccc12	nt	?	0.1µM*	?	0.19µM*
Cc1ccc2nc(-c3cccnc3)cc(C(=O)N3CCN(c4ccc([N+](=O)[O-])cc4)CC3)c2c1	-16%	-6%	-12%	-6%	?
c1ccc(N2CCN(c3nc4cc5c(cc4s3)OCO5)CC2)cc1	?	11%	0.71µM*	0.79µM*	1.1µM*
O=C(Nc1nc(-c2ccccn2)cs1)c1cc2ccccc2o1	-77%	-8%	4%	9%	5.4µM*
COc1ccc(-c2cc(=O)c3cc(C)ccc3[nH]2)cc1	7.1µM*	13µM*	3.2µM*	3.2µM*	1.7µM*
CCc1nnc(NC(=O)c2cc(Cl)ccn2)s1	nt	16µM*	2.5µM*	2.2µM*	15µM*
Cc1ccc(/C=C/C(=O)Nc2ccncc2)o1	2%	3%	2%	4%	17µM*
Cc1ccc(C(=O)NCc2ccco2)cc1	nt	9%	15%	14%	-19%
CC(C)=CCC1=C(O)c2ccccc2C(=O)C1=O	4µM*	nt	nt	nt	nt
CC(=O)NCCC(=O)Nc1nc(-c2ccc3ccccc3c2)cs1	nt	?	6%	-1%	?
COc1ccc(CC(=O)N(C)CC(=O)Nc2ccccc2C(F)(F)F)cc1S(=O)(=O)N1CCOCC1	nt	0%	19%	2%	3%
Cc1ccsc1/C=C/c1ccc2cccc(O)c2n1	?	9.2µM*	3.5µM*	?	2.7µM*
C/C(=N\NC(=O)c1cc(O)ccc1O)c1cccc(NC(=O)c2ccc(Cl)cc2)c1	nt	3%	14%	?	1.1µM*
SMILES	SMN2 splice enh	ELG1 genotox	Rab9 promoter act	NPC1 prom act	FLuc counter
c1ccc2n[nH]nc2c1	-3%	nt	nt	nt	nt
Cc1ccc(-c2noc(-c3ccccc3F)n2)cc1	13µM*	2.6µM*	2µM*	?	0.85µM*
O=C(CSc1ccccc1)N1CCN(S(=O)(=O)c2ccccc2F)CC1	nt	-7%	-1%	0%	0%
Cc1ccnc2nc(C(=O)Nc3nc4ccccc4s3)nn12	nt	?	2.8µM*	1µM*	11µM*
COCC(C)NC(=O)/C(=C/c1ccccc1)c1ccccc1 (configuration not stated)	3%	-8%	-4%	2%	6%
NS(=O)(=O)c1ccc(N/N=C/c2cn(-c3ccccc3)nc2-c2cccs2)cc1	nt	-1%	11%	4%	11µM*
O=C(c1cc(Cl)nc2ccccc12)N1CCCCC1	-17%	-2%	4%	3%	6%
COc1ccc(OC)c2[nH]c(=O)c(CCNC(=O)C(=O)c3c(C)[nH]c4ccccc34)cc12	nt	-10%	-33%	0%	3%
Cc1cc(C(=O)Nc2ccc(Br)cn2)sc1C	nt	?	2.2µM*	1µM*	nt
Cc1ccnn1-c1ccc(C(=O)NCC(c2ccco2)N2CCCC2)cc1 (configuration not stated)	nt	0%	-2%	1%	0%
CNC(=S)SCCOc1ccc(C)cc1	16%	0%	4%	1%	15µM*
Cc1ccc(CNC(=O)COC(=O)c2ccc(Br)o2)cc1	nt	3%	1%	-1%	nt
CCOC(=O)c1csc(NC(C)=O)n1	28%	7%	4%	14%	0%
Cc1ccc(-c2nn(CC(=O)NN3CCOCC3)c(=O)c3ccccc23)cc1	nt	-4%	-7%	0%	0%
COc1ccc(Cl)cc1NC(=O)CCCn1c(C)c2cnn(-c3ccccc3)c(=O)c2c1C	-11%	nt	nt	nt	-1%
Cc1ccc(OCCCC(=O)Nc2nc3ccccc3[nH]2)cc1	9%	0%	3%	7%	3%
CSc1nc(-c2ccccc2)nn1C(=O)c1ccc(Cl)cc1	?	4%	12%	8%	-17%
Cc1cccc(-c2cc(C(=O)Nc3ccncc3)c3ccccc3n2)c1	nt	-7%	2%	13%	24µM*
COCCCNC(=O)C(CC(N)=O)NC(=O)OCc1ccccc1 (configuration not stated)	nt	1%	3%	-4%	-1%
CS(=O)(=O)Nc1ccc(C2=NN(S(C)(=O)=O)C(c3ccc4c(c3)OCO4)C2)cc1 (configuration not stated)	11µM*	?	2.5µM*	3.2µM*	9.5µM*
COc1cc(/C=C2/SC(=O)NC2=O)ccc1OCc1ccccc1	nt	10%	11%	2%	?
CCOC(=O)Cc1csc(NC(=O)COc2ccc3ccccc3c2)n1	-7%	0%	-6%	1%	13µM*
Cc1ccsc1/C=C1\Oc2cc(OCC(=O)c3ccccc3)ccc2C1=O	-7%	7%	1%	10%	2.7µM*
CC(C)CSc1ncc(-c2cccc(C(F)(F)F)c2)cn1	-4%	2%	-7%	-2%	-19%
O=C(O)c1ccc(N/N=C/c2cc(Br)cs2)cc1	nt	?	0.1µM*	0.089µM*	0.24µM*
O=C(CCNC(=O)c1ccc([N+](=O)[O-])cc1)NCc1ccccc1	nt	1%	-6%	-1%	4%
Nc1nonc1-c1noc(N2CCOCC2)n1	-45%	6%	5%	0%	-11%
O=C(COc1ccccc1)Nc1cccc(-c2nc3cc4ccccc4cc3[nH]2)c1	1.8µM*	?	0.79µM*	0.63µM*	0.54µM*

Screening data deposited in PubChem BioAssay by National Center for Advancing Translational Sciences (NCATS).
